# A selection: hits, their analogues and other compounds. The true share with any hit is near 1.7%.
# HEK293 tox = qHTS of GLP-1 Receptor Inverse Agonists: Cytotox Screen | hit rate 0.13% among 410,000 | HEK293 cAMP-luciferase reporter cells, luminescence, 24 h | Potency, µM (top dose mostly 38.3 µM), without a hit: at the highest dose activity change, negative = inhibition, actives largely listed as inhibitors;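 also: loss of luciferase light is scored as toxicity; % is scaled to controls: 0 for no effect and ±100 for the full control effect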
#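 Here, cytotoxicity is scored as loss of luminescence. The MLSMR collection was tested on cells seeded in medium containing 10% Nu serum, with a 24 hr compound exposure preceded by 12 hours of culture.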
# GLP-1R inv ag = qHTS of GLP-1 Receptor Inverse Agonists (Inhibition Mode) | Potency, µM (top dose mostly 38.3 µM), without a hit: at the highest dose activity change, negative = inhibition, actives largely listed as inhibitors | HEK293 GLP-1R CRE-luciferase, luminescence, 24 h; GLP-1R form is constitutively active | Glucagon-like peptide 1 receptor (Homo sapiens), P43220 | hit rate 1.6% among 410,000; also: % is scaled to controls: 0 for no effect and ±100 for the full control effect; nearly all actives have a fitted effect of over 55% in size
# Target sequence (P43220 whole entry, looked up): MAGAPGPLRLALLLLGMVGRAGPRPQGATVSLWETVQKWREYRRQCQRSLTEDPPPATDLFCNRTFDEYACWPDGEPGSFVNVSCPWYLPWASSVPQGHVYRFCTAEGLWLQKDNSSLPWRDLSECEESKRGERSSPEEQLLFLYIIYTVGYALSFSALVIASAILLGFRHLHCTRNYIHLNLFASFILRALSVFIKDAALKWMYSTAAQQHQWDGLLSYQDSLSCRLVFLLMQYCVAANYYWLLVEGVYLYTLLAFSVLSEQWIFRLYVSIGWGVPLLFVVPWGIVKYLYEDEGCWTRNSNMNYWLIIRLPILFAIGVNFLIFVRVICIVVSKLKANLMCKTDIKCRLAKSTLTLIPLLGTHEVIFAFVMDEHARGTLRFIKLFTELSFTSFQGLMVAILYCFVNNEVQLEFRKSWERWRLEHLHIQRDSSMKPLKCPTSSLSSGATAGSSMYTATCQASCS
#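 GLP-1R inverse agonism mode: basal reporter luminescence in engineered HEK293 cells measured after one day of compound exposure at 37 deg C, with a 12 min room-temperature detection step.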
# GLP-1R agonist = qHTS of GLP-1 Receptor Agonists; Glucagon-like peptide 1 receptor (Homo sapiens), P43220; HEK293 GLP-1R CRE-luciferase, luminescence, 4-6 h; cells express a hypersensitive GLP-1R form; Potency, µM (doses to about 45.6 µM), for the others: at the highest dose activation, usual class: activators; hit rate 0.007% among 380,000; AID 624172, 2012; also: % of control where 0% means no effect
# PTHR1 agonist = qHTS for PTHR1 Agonists: Primary Screen; Parathyroid hormone/parathyroid hormone-related peptide receptor (Homo sapiens), Q03431; HEK293 GP2 PTHR1 cells, GloSensor cAMP luminescence, 1 h; Potency, µM (doses to about 115 µM), without a hit: at the top dose activation, hits mostly activators; hit rate 0.075% among 410,000; AID 743266, 2014; also: nearly all actives have a fitted effect of over 55% in size
#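 HEK-293-derived GP2 cells expressing PTHR1 and a GloSensor cAMP reporter, 3,000/well, plated overnight, given luciferin plus IBMX (each 0.5 mM as added) for 1 h at 37 °C, then compound for 1 h at 37 °C. Luminescence was read after 15 min at room temperature.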
# The depositor's hits bear a star; i = inactive; ? = inconclusive; · = not tested or not shown; [ ] = another dose, or the depositor's remark. Calls follow the shape of the dose curve; as a rule, active = well fitted curve in the direction sought with a large enough effect; inconclusive = small, poorly fitted or top-dose-only effect, or another doubt; inactive = no such curve, though single readings can be large; an effect the other way counts as inactive or inconclusive. Potency is read from the fitted curve at half-maximal effect.
SMILES,HEK293 tox,GLP-1R inv ag,GLP-1R agonist,PTHR1 agonist
NC(=S)N/N=C/c1ccccc1OCCSc1ccc(Cl)cc1,3.2µM*,2.8µM*,0%,-20%
Cc1cccc(Oc2nc(-c3ccccn3)nc3ccccc23)c1,?,1.3µM*,15%,i
Cc1onc(-c2ccccc2)c1C(=O)Nc1cccc(OC(C)C)c1,-8%,11µM*,-4%,-11%[57.5 µM]
O=S(=O)(NC1c2cccc3cccc(c23)C1N1CCN(CCO)CC1)c1ccccc1 (stereo not given),?,?,-18%,-11%[57.5 µM]
COc1ccc2[nH]c3c4c(ccc3c2c1)C(=O)C=CC4=O,7.9µM*,?,11%,-8%
Cc1ccc2nc(C3CCCN3Cc3nc(CCC(C)C)no3)[nH]c2c1 (stereo not given),3%,7.1µM*,-4%,-5%
COc1ccc(CCNc2ncnc3c2nnn3C)cc1,-11%,3%,·,-91%
CC(C)Cc1ccc(CN2CCCC(NC(=O)c3ccoc3)C2)cc1 (stereo not given),?,8.9µM*,3%,-19%
CNC(=S)N/N=C(\C)c1ccc(C)c(C)c1,?,3.5µM*,12%,i
O=C(NCCOCCn1c(=O)oc2ccccc21)Nc1ccc(F)cc1F,3%,-23%,·,-11%
COc1cc(Nc2nc3c(S(=O)(=O)c4ccc(C)c(C)c4)nnn3c3ccsc23)cc(OC)c1,3%,4%,·,20%
CCCCNC(=S)NNC(=O)CCn1nc(C)c(Br)c1C,5.6µM*,0%,8%,i
C[C@@H]1O[C@@]2(CS1)CN1CCC2CC1,·,·,-2%,·
CCOC(=O)N1CCC(NC(=O)c2cnn(-c3ccc(C)cc3)c2C2CCN(C(=O)OC(C)(C)C)CC2)CC1,-6%,5%,·,i
Cc1ccc(-c2nc3ccccc3c(=O)n2Cc2ccccc2)cc1,-8%,3.5µM*,16%,i
CC(C)c1ccc(NC(=O)N2CCN(S(=O)(=O)c3ccccc3)CC2)cc1,-6%,5.6µM*,4%,-26%
COc1ccc(-c2sc3ccc(OC)cc3c2-c2ccc(OCCN3CCOCC3)cc2)cc1,8%,10µM*,-2%,-2%
Cc1ccc(-c2cc3c(nn2)-c2ccccc2C3=O)cc1,1%,1.4µM*,-2%,-90%
O=C(CSc1nnc(-c2ccc(Cl)cc2)n1Cc1ccco1)Nc1ccc2c(c1)OCCO2,-19%,?,7%,i
COCCCNc1ccn2nc(-c3cccc(Cl)c3)cc2n1,-4%,?,4%,-89%
COC(=O)C(Oc1ccc2c(-c3ccc(OC)cc3)cc(=O)oc2c1)c1ccccc1 (stereo not given),-11%,-29%,4%,i
O=C(CCl)Nc1ccc(N=Nc2ccccc2)cc1,?,?,17%,-44%
COc1cc(/C=C/c2ccc3cccc(O)c3n2)cc(Br)c1OC,?,4.5µM*,?,-11%
CC(C(=O)O)c1ccc2c(c1)CC(=O)c1ccccc1S2 (stereo not given),·,·,2%,·
O=C(CN1C(=O)c2ccccc2S1(=O)=O)c1ccc(F)cc1,-9%,2.2µM*,-7%,-40%
SMILES,HEK293 tox,GLP-1R inv ag,GLP-1R agonist,PTHR1 agonist
CCCCCCn1c(O)c(/C=C2\C=NN=C2c2ccccc2)sc1=S,11µM*,?,1%,-25%
CN=C(Nc1cc(Cl)ccc1Cl)SC1CC(=O)N(c2ccc(C(=O)OC)cc2)C1=O (stereo not given),-22%,4µM*,-4%,-16%[57.5 µM]
CCOC(=O)c1ccc(N2C(=O)c3n[nH]c(-c4ccco4)c3C2c2ccc(OCC)cc2)cc1 (stereo not given),-29%,11µM*,·,-36%
CC1C(=O)N(Cc2ccc([N+](=O)[O-])cc2)c2ccccc2N1C(=O)c1c(F)cccc1F (stereo not given),1%,10µM*,4%,-74%
O=C1CC(c2cccc(Cl)c2Cl)c2cc3c(cc2N1)OCCO3 (stereo not given),0%,1%,1%,-44%
c1cnc2cc3c(cc2n1)[C@@H]1CNC[C@@H]3C1,·,·,2%,·
COc1ccc(CN2C(=O)C(CC(=O)NCCCCc3ccccc3)CC(C(=O)N(C(C)C)C(C)C)=C2C)cc1 (stereo not given),-18%,11µM*,-3%,-13%
CN1CCN(c2cc(N3CCN(C(=O)c4ccco4)CC3)c3c4c(onc24)-c2ccccc2C3=O)CC1,?,?,10%,i
CC(C)Cn1c(CNC(=O)c2ccccc2)nc2ccccc21,-11%,14µM*,3%,-50%
CCCC(=O)Nc1nnc(SCC)s1,2%,2%,1%,-15%
COc1cc(CN2CCN(c3cccc(Cl)c3)CC2)cc(OC)c1OC,?,5µM*,9%,i
COCC(=O)Nc1cc(Sc2ccccc2)ccc1N=C(NC(=O)OC)NC(=O)OC,·,·,10%,·
CCc1ccc(NC(=O)c2nc3nc(C)cc(C(F)F)n3n2)cc1,-2%,5%,·,i
NCCNCCN,·,·,-2%,·
OCC1OC(OC2C(CO)OC(OC3C(CO)OC(O)C(O)C3O)C(O)C2O)C(O)C(O)C1O (stereo not given),·,·,8%,·
CCN1CCN(c2cc(C)c3cc(NC(=O)/C=C/c4ccc(OCCC(C)C)cc4)ccc3n2)CC1,-1%,3%,·,i
CCC(=O)Nc1nc(CC(=O)Nc2ccccc2OC)cs1,1%,19%,-2%,i
COc1cc(NC(=O)C2CCCN(S(=O)(=O)c3cn(C)cn3)C2)cc(OC)c1 (stereo not given),1%,-4%,·,i
Cc1ccc(S(=O)(=O)Nc2cccc(C(=O)NCC3(N4CCCCC4)CCCCC3)c2)cc1F,-27%,11µM*,14%,i
COc1ccc(-c2cn3ccccc3n2)cc1,1%,?,-6%,-87%
O=C(NCCCCc1ccccc1)c1cccc(NC(=O)C2CCCCC2)c1,-20%,11µM*,-6%,-29%
Cc1ccc(C)c(N2CCN(C(C(=O)NC3CCCC3)c3ccco3)CC2)c1 (stereo not given),3%,2%,·,-19%
CCc1cccc(-n2c(=O)c3cccnc3n2CC(=O)NCc2ccccc2)c1,-8%,?,·,-6%
COc1ccc(-c2cnc(C)o2)cc1S(=O)(=O)Nc1ccc(OC(F)(F)F)cc1,-4%,?,·,i
CCCC(c1nnnn1Cc1ccco1)N1CCN(c2cc(Cl)ccc2C)CC1 (stereo not given),-1%,5µM*,6%,-5%
CCc1ccc(NC(=O)CCCc2nc(-c3ccco3)no2)cc1,10%,-17%,·,-36%
O=C(NCCc1csc(-c2cccnc2)n1)c1ccc(F)c(F)c1,4%,-9%,7%,-86%
Cc1noc(C)c1S(=O)(=O)NCCc1csc2nc(-c3ccc(Cl)cc3)nn12,-9%,-14%,·,-36%
COc1ccc(C(=O)c2c(C)c3ccccc3n2CC(O)CNC(C)C)cc1 (stereo not given),8.9µM*,2.2µM*,-2%,?
